# The list is not random: actives were taken first. Their share in the collection is about 2%.
# TRb SRC2 PPI: inhibitors of human thyroid hormone receptor beta-SRC2 interaction; P10828; TRbeta-SRC2 peptide binding, fluorescence polarization; receptor liganded with 1 µM T3; Potency, µM (doses to about 106 µM), for inactives: top-dose activity change, negative = inhibition, actives largely listed as inhibitors; 280,000 tested, 0.065% active;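 note: potency is the fitted concentration of half-maximal effect; plate controls were bound peptide for no effect and peptide without receptor for full effect; nearly all actives have a fitted effect of over 50% in size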
#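 Decrease in fluorescence polarization of 20 nM Texas Red SRC2 coactivator peptide flagged inhibition of its binding to 0.6 uM TRb LBD; 1 uM T3 included, incubation 5 hr, ex 555/em 632 nm.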
# HTT ATP protect: Huntington cell model cytoprotection by ATP luminescence; PC12 HTT-Q103 induced, cytoprotection, ATP luminescence, 40 h; Potency, µM (top dose mostly 56.4 µM), for inactives: cytoprotection (ATP increase), hits mostly activators; 230,000 tested, 0.14% active; AID 1471; note: potency is the fitted concentration of half-maximal effect; % of control where 0% means no effect; nearly all actives have a fitted effect of over 45% in size
#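 Quantitative HTS on tebufenozide-induced (100 nM) PC12 cells expressing HTTQ103 exon 1–GFP; compounds tested as a concentration series; survival measured via cellular ATP.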
# TR SRC2 fluor cs: alters Texas Red total fluorescence, flagging assay interference. Potency, µM (series often up to 106 µM), without a hit: top-dose fluorescence change, negative = quenching. TRb/SRC2 Texas Red total fluorescence interference. AID 1479. 280,000 tested, 0.29% active; active = well fitted curve in either direction with a large enough effect; inconclusive = small, poorly fitted or top-dose-only effect; note: potency is the fitted concentration of half-maximal effect; % is set by controls: 0 for no effect and ±100 for the full control effect
#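 Human TRb ligand-binding domain at 0.6 uM with 20 nM Texas Red SRC2 peptide in Tris buffer containing 1 uM T3 and 5% DMSO, incubated with compound 5 h at ambient temperature. Total fluorescence (555/632 nm) calculated as parallel + 2 × perpendicular.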
# HttQ103 aggreg: inhibitors of mutant huntingtin aggregate formation in PC12 cells | Potency, µM (highest dose often 46.1 µM), inactives show at the top dose activity change, negative = inhibition, hits mostly inhibitors | AID 1688 | PC12 HttQ103-GFP aggregates, Acumen cytometry, 40 h | 220,000 tested, 1.1% active; note: potency is the fitted concentration of half-maximal effect; % is set by controls: 0 for no effect and ±100 for the full control effect; nearly all actives have a fitted effect of over 60% in size
#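 Ecdysone-promoter PC12 model expressing HTT exon 1 Q103 fused to GFP, induced by tebufenozide at 100 nM final. Compounds titrated; aggregates sized 1–25 µm scored on a 488 nm laser cytometer.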
# Coupling enz: counter-screen for Giardia aldolase inhibitors: coupling enzyme system; activity change, negative = inhibition, % at 58.2 µM, hits read low; 290,000 tested, 0.67% active; coupling enzyme system counterscreen, AmpLite Red fluorescence; in the data active = activity change below about -30%; note: % is set by controls: 0 for no effect and ±100 for the full control effect
#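 Coupling enzymes only (glyceraldehyde-3-phosphate) + compound, at 57.5 uM final, 10 min RT; add substrate/coupling/AmpLite Red mix, 20 min RT; fluorescence ex 525/em 598 nm. Actives flag coupling-system interference.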
# KDM4E inh: blocks human JMJD2E demethylase activity. 230,000 tested, 1.6% active. Potency, µM (titrated, usually from 57.1 µM), without a hit: at the top dose activity change, negative = inhibition, hits mostly inhibitors. B2RXH2. JMJD2E catalytic domain, FDH-coupled NADH fluorescence (FDH is formaldehyde dehydrogenase);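 note: potency is the fitted concentration of half-maximal effect; 0% = wells with enzyme and -100% = buffer wells without enzyme; nearly all actives have a fitted effect of over 50% in size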
# Target sequence (B2RXH2 1-337 limits assumed): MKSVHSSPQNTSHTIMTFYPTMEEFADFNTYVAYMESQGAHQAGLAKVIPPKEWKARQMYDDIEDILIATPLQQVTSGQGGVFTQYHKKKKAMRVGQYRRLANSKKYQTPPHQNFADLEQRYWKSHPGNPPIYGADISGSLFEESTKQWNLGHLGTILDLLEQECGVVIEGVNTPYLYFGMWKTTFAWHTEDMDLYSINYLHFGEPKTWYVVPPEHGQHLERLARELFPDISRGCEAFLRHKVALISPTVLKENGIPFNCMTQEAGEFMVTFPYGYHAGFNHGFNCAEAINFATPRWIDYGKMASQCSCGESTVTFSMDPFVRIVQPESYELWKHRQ
# Active calls of the source: *; ? = inconclusive; . = not tested or not shown; [ ] = another dose, or the depositor's remark. Unless noted, calls come from the whole dose curve; as a rule, active = well fitted curve in the direction sought with a large enough effect; inconclusive = small, poorly fitted or top-dose-only effect, or another doubt; inactive = no such curve, though single readings can be large; an effect the other way counts as inactive or inconclusive.
SMILES,TRb SRC2 PPI,HTT ATP protect,TR SRC2 fluor cs,HttQ103 aggreg,Coupling enz,KDM4E inh
Cc1sc2ncnc(NC3CCN(Cc4ccccc4)CC3)c2c1C,-3%,2%[10 µM],-2%,7.1µM*,1,7%
CCOc1ccc(S(=O)(=O)Nc2cccc(-c3ccc(N4CCC(C)CC4)nn3)c2)cc1,7%,.,-15%,.,.,.
Cc1ccc2[nH]c3c(=O)n(CC(=O)N4CCCCC4)ncc3c2c1,-4%,.,1%,.,.,.
O=C(Nc1ccc(Cl)cc1)N1CCN(c2ccc3nnc(-c4ccc(F)cc4)n3n2)CC1,6%,-14%[10 µM],-1%,22µM*,1,?
C=CC[n+]1c(/C=C2\C=Cc3cc(C)ccc3N2CC)ccc2ccccc21,5%,-125%,-1%,3.2µM*,2,?
CCOC(=O)C1=C(CC)Nc2ccccc2N/C1=N\S(=O)(=O)c1cc(Br)ccc1Br,0%,-29%,1%,18µM*,13,-5%
CCOC(=O)N1CCN(C(=O)c2ccc(CS(=O)(=O)c3c(Cl)cccc3Cl)o2)CC1,-17%,.,2%,0.0009µM*,1,-3%
O=C(O)c1ccncc1.O=C(O)c1ccncc1.[Cl][Pt]([Cl])([Cl])[Cl],.,-12%[10 µM],.,.,.,.
CCCCCCCCCCCO,0%[201 µM],.,-2%[201 µM],.,.,.
CNC(=S)N/N=C/c1ccc(-c2ccc(C(=O)O)cc2)o1,4%,-1%[10 µM],-7%,-19%[9.22 µM],1,?
CCN(Cc1ccncc1)Cc1c(O)ccc2ccccc12,-7%,.,-3%,37%,-33*,?
O=C(NCCO)c1ccc2nc(-c3ccco3)c(-c3ccco3)nc2c1,7%,-1%,?,-12%,-47*,?
CC(C)(C)n1nnnc1C(c1cccs1)N(Cc1ccccc1)Cc1cccnc1 (centres undefined),-15%,25%[10 µM],-2%,-2%,6,4%
CCn1c(C)nc2cc(C(=O)N/N=C/c3cccc(OC)c3O)ccc21,2%,-44%[10 µM],1%,2µM*,-3,0%
Cc1ccc2[nH]c(=O)c(-c3nc4cc(C)ccn4c3NCc3ccco3)cc2c1,-14%,-26%,1%,-5%,0,3.2µM*
COc1ccc2c(c1)c1ncnc(N3CCN(Cc4ccc5c(c4)OCO5)CC3)c1n2C,-21%,?,0%,?,3,?
N#Cc1cccc(N=c2ssnc2Cl)c1,-7%,8%[10 µM],-5%,-8%,4,-22%
Fc1ccc(C(CCCn2nnc(-c3cccnc3)n2)c2ccc(F)cc2)cc1,-4%,-92%,1%,13µM*,0,0%
CCc1cccc(CC)c1NC(=S)NC(C)c1ccccc1 (centres undefined),-1%,-9%[10 µM],-3%,?,1,-4%
COc1c(O)cc2c(c1O)[C@@H]1O[C@@H](CO)[C@@H](O)[C@@H](O)[C@@H]1OC2=O,4%[53 µM],-4%[40.3 µM],-2%[53 µM],8%[20.6 µM],1,1%[25.5 µM]
CC1OC(Oc2c(-c3cc(O)c(O)c(O)c3)oc3cc(O)cc(O)c3c2=O)C(O)C(O)C1O (centres undefined),8%,-3%[10 µM],-1%,7%[9.22 µM],-47*,3%
Cc1ccc(SCc2ccc(C(=O)N3CCCC3)cc2)cc1,1%,-40%,-3%,11µM*,4,-8%
CCN(CC)S(=O)(=O)c1ccc(Oc2ccccc2)cc1,0%,-9%,-2%,16µM*,1,7%
CCOC(=O)c1cc(C(=O)OCC)cc(-n2c(C)cc(C(=O)CN3CCOCC3)c2C)c1,-1%,-23%[10 µM],-2%,9%,4,13µM*
Cc1ccccc1NC(=O)CSCn1nnc2c(=O)[nH]c(Cc3ccc(F)cc3)nc21,0%,.,-7%,.,.,.
N=c1ccn(Cc2cccc(Cl)c2)cc1,17%,-84%[0.074 µM],1%,?,4,1%
CCOc1ccc2[nH]c(=O)c(C(c3nnnn3CC3CCCO3)N3CCc4ccccc4C3)cc2c1 (centres undefined),1%,-20%,-4%,4%,-30*,?

# Screening results (PubChem BioAssay)
